# Unmarked numbers belong to inactive results. No rule for the calls is given here.
# Target: VTCN1, Q7Z7D3
# Sequence (Q7Z7D3 whole entry): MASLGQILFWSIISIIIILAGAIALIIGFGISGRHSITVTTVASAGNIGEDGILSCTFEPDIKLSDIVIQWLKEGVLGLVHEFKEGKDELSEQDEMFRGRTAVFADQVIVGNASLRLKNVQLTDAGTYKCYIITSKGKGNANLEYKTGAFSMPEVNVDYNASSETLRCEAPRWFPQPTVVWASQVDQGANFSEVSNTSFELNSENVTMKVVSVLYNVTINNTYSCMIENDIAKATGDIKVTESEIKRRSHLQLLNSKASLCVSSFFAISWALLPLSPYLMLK
row,Binder,binding in a display sort
1,design_602_0a1f3d3d-7d26-454b-9b34-ebe8ef9bc7d4_227_dldesign_0_cycle1_af2pred (protein) GAAAKAEAAKLAHESNEAKAEAVAHPEKAAEEAKKIKERLKELEKKAKEAPAEVAKYYAKAAKIAKKNLEEAKKVAEEAKA,not found
2,design_602_0a1f3d3d-7d26-454b-9b34-ebe8ef9bc7d4_244_dldesign_0_cycle1_af2pred (protein) AAAEAAKAKVKAIAAKSYAKNPEAGQYITLALAFAKRGDLEEALASLDEAEKEDPTNYPEARAAVLAYYAALKA,not found
3,design_602_0a1f3d3d-7d26-454b-9b34-ebe8ef9bc7d4_268_dldesign_0_cycle1_af2pred (protein) VEEKAKKYIEEAKKKAKEMKELGKKNPAAKENYDAAAKVWETAAKEIEKDPSKAEEYEKKAKKTIAVLLDAANAEL,not found
4,design_602_0a1f3d3d-7d26-454b-9b34-ebe8ef9bc7d4_299_dldesign_0_cycle1_af2pred (protein) EIGKIVDEALEKILELQAEAKKAGKEAAKEVDKVRKEMIKEAKKMAKEGKSAEEVKKFAEEKVEEAKKIAEEAKKK,not found
5,design_602_0a1f3d3d-7d26-454b-9b34-ebe8ef9bc7d4_348_dldesign_0_cycle1_af2pred (protein) IDVKATADKFLKATEEAAKKDAELGKKTAKKAIYTLDVLGEADPEYKEYTDKKKEEIKKTLAELTAKQKAKE,not found
6,design_602_0a1f3d3d-7d26-454b-9b34-ebe8ef9bc7d4_418_dldesign_0_cycle1_af2pred (protein) SEEAKKLAEEAKKEMGNIRLDAYDKASEVNVEEAKKIFEEAKEKIEKIAKETAELVPEYAEEILKGGEKAMKALERAAKDIEKAE,not found
7,design_602_0a1f3d3d-7d26-454b-9b34-ebe8ef9bc7d4_487_dldesign_0_cycle1_af2pred (protein) EEEKRIEEAKKKAREAAEKAREYGKKIIKLGYDPKKAAELAQKAQEARAEAEALPEKAEEAAKKAKEAAEELEKLLKEAEA,not found
8,design_602_0a1f3d3d-7d26-454b-9b34-ebe8ef9bc7d4_533_dldesign_0_cycle1_af2pred (protein) SLKEELAEKAEEKAKKAVEALKAYAKADPSKAEEMAAAAKKVKEAAERGKKGNVQEAGSAEVLAESALSAAEKKLKEL,not found
9,design_602_0a1f3d3d-7d26-454b-9b34-ebe8ef9bc7d4_576_dldesign_0_cycle1_af2pred (protein) AEAEKQAALAEASQLLLEANSFAKWVSEYAKELGQEDIAKKAEEAGKEYTKKAKAYIKAGKAEEAKKEAEKLLEEAEKLYKEAKEKA,not found
10,design_602_0a1f3d3d-7d26-454b-9b34-ebe8ef9bc7d4_595_dldesign_0_cycle1_af2pred (protein) AAAVKAKMQAIAAAAKDAAKRAKEVAEKTGSTEAEADAVRAQHLSDAATINANGTQAQADAAQARLDVLKARAEKLEKEAKE,not found
11,design_602_0a1f3d3d-7d26-454b-9b34-ebe8ef9bc7d4_766_dldesign_0_cycle1_af2pred (protein) GELEALAERAAELVLDPEKAEEGVALVVERLRALTDPAEIARLVQLVQQALAEAAAKNPEKAAQLRAAAKRVVEAAREIVAEKAAAA,not found
12,design_602_0a1f3d3d-7d26-454b-9b34-ebe8ef9bc7d4_881_dldesign_0_cycle1_af2pred (protein) EKEKAAKKIAELMDKAYDLISDGGEAEIKKGKELAKEAVKLGKEAGPELAKKAEKGLRALERLAEETEKALKK,not found
13,design_602_0a1f3d3d-7d26-454b-9b34-ebe8ef9bc7d4_990_dldesign_0_cycle1_af2pred (protein) MDKDGIAYSIKAKHIAEAALILGEKSTPEMAEVFKEVAELAKEAAEAALKDAETGKKLLKEVLKKAREAKKKAEEAKKA,not found
14,design_602_0a1f3d3d-7d26-454b-9b34-ebe8ef9bc7d4_1060_dldesign_0_cycle1_af2pred (protein) GEEKEKKVEEIEKKAKEEAKKYAEEIAKALKDPEKMKKIATEATDKLLEMAEEMVETDKKAGKKAAEMIREGLRIMKETYEKERKKA,not found
15,design_602_0a1f3d3d-7d26-454b-9b34-ebe8ef9bc7d4_1202_dldesign_0_cycle1_af2pred (protein) DEVEKILKEALEKMEEYKKKALEEAAKKDPETSKKLTELIEKRFEKREKELKEEMKKNKNDPEKAKRIGFHAVARAEITYEQAKLA,not found
16,design_602_0a1f3d3d-7d26-454b-9b34-ebe8ef9bc7d4_1205_dldesign_0_cycle1_af2pred (protein) LKERIEKLKEEGKKLEEEAEEMKDKDASAKLYQLAHAALAAAKRAEEALKAGNKEEAEKYLKIGEEAVKKGKEILKKGKA,not found
17,design_602_0a1f3d3d-7d26-454b-9b34-ebe8ef9bc7d4_1230_dldesign_0_cycle1_af2pred (protein) AEAEKKAKEAVKLAEKYYEKAKELAKEAEKDPKLKEAAKKIKKDAEEIKKALEKGIKEGNEVEAAQTSKSLYRAAEAEYKRAKK,not found
18,design_602_0a1f3d3d-7d26-454b-9b34-ebe8ef9bc7d4_1317_dldesign_0_cycle1_af2pred (protein) MEEKKEEEARKVAHEAFRVAALAENVASAAEKKGDEEIAKKAKEARKTAEKAMELAREGNVKEARKLAKEARKVVEELRKKLEA,not found
19,design_602_0a1f3d3d-7d26-454b-9b34-ebe8ef9bc7d4_1333_dldesign_0_cycle1_af2pred (protein) EKERKEKIAKILLESAKDAMKEAEKALKEGKAKKAMMLATLAVSSAKNAYDFGKEASKELAEEAKKALEEAKEMLKKVKKALE,not found

row,Binder,binding in a display sort
1,design_602_0a1f3d3d-7d26-454b-9b34-ebe8ef9bc7d4_1408_dldesign_0_cycle1_af2pred (protein) AAAAAAAAKAALDLAKEQLKKAKEYKELAKKYKEEGNISKANSAEADAINAAHAAIVAATKAAADPKYAAEAKKVKDEAEKLEKEVLE,not found
2,design_602_0a1f3d3d-7d26-454b-9b34-ebe8ef9bc7d4_1422_dldesign_0_cycle1_af2pred (protein) DAFLKEAEKLKKKLTEELKKLKEEAKKLTPEVQKKVLEEVKEAEEALKKALELAKKGDKKEAGKAAQEALEKLAEARWLVNKAK,not found
3,design_602_0a1f3d3d-7d26-454b-9b34-ebe8ef9bc7d4_1428_dldesign_0_cycle1_af2pred (protein) EEEEKKKKEYVEKIKKALKEVKEAGKKGTEEQKKLAAETADKLYELKAIAEFSNAEEAEKYAEKAEKLAKETLKKIKK,not found
4,design_602_0a1f3d3d-7d26-454b-9b34-ebe8ef9bc7d4_1603_dldesign_0_cycle1_af2pred (protein) KNTLEKAAEAIQAYREEATAYAKEISKKEGKEAGEKAYEEFKKKVKELIALAKADPEAGLKEATKLLEELKAK,not found
5,design_602_0a1f3d3d-7d26-454b-9b34-ebe8ef9bc7d4_1646_dldesign_0_cycle1_af2pred (protein) SEFKKKAKLISEAELLINRMAALSPEAAAGAKAILKLAEGGKQEEAEKKIKEIKAASPEEATKLAIEVGKKVAAE,not found
6,design_602_0a1f3d3d-7d26-454b-9b34-ebe8ef9bc7d4_1707_dldesign_0_cycle1_af2pred (protein) AAAAEAFGKELAAMLDEAYDKSTEDLEKAKEVLAKLKAKAEAAPAEVAEYAKKALKTAKSIEDSIEIEEKLKK,not found
7,design_602_0a1f3d3d-7d26-454b-9b34-ebe8ef9bc7d4_1719_dldesign_0_cycle1_af2pred (protein) GLAEEYKKKAEEAEEKAFNSKNVEAAYYYLKASQYYNAAAIYTKKGEEYLEKAKESYEKGKEYEKKGEEIEKK,not found
8,design_602_0a1f3d3d-7d26-454b-9b34-ebe8ef9bc7d4_1736_dldesign_0_cycle1_af2pred (protein) DLKEKVEKAEKILKKRKEKLEKAKEKGPKEAKKEAALAKEQMENLIEALKKILEEAKDDPETKAKAEKVIEEAKKLKEEAEKLEKE,not found
9,design_602_0a1f3d3d-7d26-454b-9b34-ebe8ef9bc7d4_1768_dldesign_0_cycle1_af2pred (protein) EEKERAKKFGEGYGEAQLDLAESAMKKATKPEEVKKAAETAAERARKRAKEGTPEEAEELLKAAEKIEKLGKEYLAKL,not found
10,design_602_0a1f3d3d-7d26-454b-9b34-ebe8ef9bc7d4_1801_dldesign_0_cycle1_af2pred (protein) GKLVEEAKKALEEAKALAAKNPELAKMAEAALERFEKSLRAGLAAADGLASTAAKLGAEDPENAKLAELAGKAAELLFEAI,not found
11,design_602_0a1f3d3d-7d26-454b-9b34-ebe8ef9bc7d4_1819_dldesign_0_cycle1_af2pred (protein) GSAIMDAQAKAVEIRTEAEKLAKEYKDLPTAKDFKKAAEIAREALKNGEEAIELSKKAEELLEKAKKKLKEELEKK,not found
12,design_602_0a1f3d3d-7d26-454b-9b34-ebe8ef9bc7d4_1902_dldesign_0_cycle1_af2pred (protein) DEKKKNLLRAAALTLEEAIEALDTDKNWGAALARSAARYAEEAGDEETAAIAREAAELAAAGGPEVAPEAKALLKEAAERLKKKI,not found
13,design_602_0a1f3d3d-7d26-454b-9b34-ebe8ef9bc7d4_1947_dldesign_0_cycle1_af2pred (protein) ATEEEVKAAVRETIKAAKKYVEAGGDAKEAAEIAHKAQEAKAEGIASGKLDEAYAKVKKLAEEAKAKAEEVEK,not found
14,design_602_0a1f3d3d-7d26-454b-9b34-ebe8ef9bc7d4_2169_dldesign_0_cycle1_af2pred (protein) SAFEILKVIEEKAKEVYEITKEENPKIAKKIAAAAYTAGVALGAGDEEEAKKVIEKGKALADKEGAEKGKKALEEAVEEVKKKAKE,not found
15,design_603_0b98da89-d791-4423-9b2d-fd1b7292da18_10_dldesign_0_cycle1_af2pred (protein) EKEKEELRKELLEKYEEVKKAVEEALKNASNPEVQAELAKVVHEFQELAAEVGAKYPEIAEEAKKLRKEAIEEAKKAVEKSK,not found
16,design_603_0b98da89-d791-4423-9b2d-fd1b7292da18_39_dldesign_0_cycle1_af2pred (protein) EETFKKAVEELLKIAKEVYKKDPKAGSAAAGEIYRGKAEYEATGNLEVGVEELQKAAEIIKKADKELGEKAKKIVEEAKKK,not found
17,design_603_0b98da89-d791-4423-9b2d-fd1b7292da18_74_dldesign_0_cycle1_af2pred (protein) KEKVKKLEEEAIKALKELSKYRDNPEKAAEYAEKLYEKAFEMGIPLSIASRAAKLAKEGEEGAKEGVKLIKEEAKKVIEE,not found
18,design_603_0b98da89-d791-4423-9b2d-fd1b7292da18_78_dldesign_0_cycle1_af2pred (protein) MSENVKFASELIRKVVKEAKKIGKEKGASEEAKKKAIEEVAKAIDKISEAAQKGDKEKAKAIAEEAIKKIKKILEEGA,not found
19,design_603_0b98da89-d791-4423-9b2d-fd1b7292da18_202_dldesign_0_cycle1_af2pred (protein) GSATVDALEKALDAREELLRLAKELPPERAELAEKLRAAAEELRETIRRAQKLSPEEGAALITAAAEKARALAKEVKAA,not found
